Assay outcomes deposited in PubChem by National Center for Advancing Translational Sciences (NCATS).
Most compounds without a hit are left out; they make up all but 7.6% or so of the library.
SW480 rereplic: A quantitative high throughput screen for small molecules that induce DNA re-replication in SW480 colon adenocarcinoma cells | SW480 DNA re-replication, Hoechst DNA content imaging, 48 h | Potency, µM (highest dose often 46.1 µM), inactives show at the highest dose re-replication activation, hits mostly activators | 1.8% of 340,000 active | AID 624297, 2012; also: potency is read from the fitted curve at half-maximal effect; % of control where 0% means no effect; nearly all actives have a fitted effect of over 55% in size
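Readout is total intensity of Hoechst-stained nuclei, excited at 405 nm and collected at 500-530 nm. Compound treatment lasted 48 hr at 37 C in 5% CO2 before staining.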
MCF10A rerep: A quantitative high throughput screen for small molecules that induce DNA re-replication in MCF 10a normal breast cells | MCF 10A DNA re-replication, Hoechst nuclear intensity, 48 h | Potency, µM (highest dose often 46.1 µM), for inactives: at the top dose activity, positive = re-replication, most hits filed as activators | 2.9% of 350,000 active | AID 624296, 2012; also: potency is read from the fitted curve at half-maximal effect; % of control where 0% means no effect; nearly all actives have a fitted effect of over 50% in size
KCNH2 3.1 block: qHTS for Inhibitors of KCHN2 3.1: Mutant qHTS; activity change, % (tested at about 1.8 µM); 0.95% of 340,000 active; U2OS KCNH2 3.1, thallium flux FluxOr; hits give low values; Potassium voltage-gated channel subfamily H member 2, brain isoform KCNH2 3.1 (human);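 active = maximum activity change below -70%; inconclusive = maximum activity change from -70% to -50%; inactive = maximum activity change above -50%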;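 also: thallium influx rate constant from kinetic fluorescence after stimulation buffer; % is scaled to controls: 0 for no effect and ±100 for the full control effect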
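Measured as rate of thallium-driven FluxOr signal in transduced U2OS cells carrying the 3.1 channel, read kinetically for 2 min upon stimulation; values are rate constants scaled to DMSO control wells.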
hERG WT inh: qHTS for Inhibitors of KCHN2 3.1: Wildtype qHTS | 0.37% of 340,000 active | AID 720551, 2013 | activity change, % at 1.84 µM | U2OS, BacMam KCNH2, thallium flux FluxOr; hits give low values;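 active = maximum activity change below -70%; inconclusive = maximum activity change between -70% and -50%; inactive = maximum activity change above -50%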; also: % is scaled to controls: 0 for no effect and ±100 for the full control effect
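U2OS cells transduced with wild-type KCNH2 virus are loaded with FluxOr dye for 45 min, and thallium flux is measured in kinetic reads before and after stimulation buffer. Rate constants are normalized to DMSO controls.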
KB-V1 cytotox: qHTS assay for MDR1-selective chemotherapeutics: Primary screen using the drug-selected MDR subline cells KB-V1. KB-V1 MDR cells viability, CellTiter-Glo, 72 h. Potency, µM (highest dose often 46.1 µM), hits mostly cytotoxic. 3.4% of 400,000 active. AID 1347076, 2019; also: potency is read from the fitted curve at half-maximal effect; % is scaled to controls: 0 for no effect and ±100 for the full control effect; nearly all actives have a fitted effect of over 60% in size
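Cells of the MDR subline KB-V1 are plated, dosed with compound at multiple concentrations, and incubated 72 h at 37 degrees C; CellTiter-Glo is then added and luminescence read after 10 min.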
KB-3-1 cytotox: qHTS assay for MDR1-selective chemotherapeutics: Primary screen using the parental adenocarcinoma cell KB-3-1; KB-3-1 viability, CellTiter-Glo ATP luminescence, 72 h; Potency, µM (highest dose often 46.1 µM), usual class: cytotoxic; 1.4% of 400,000 active; AID 1347075, 2019; also: potency is read from the fitted curve at half-maximal effect; % is scaled to controls: 0 for no effect and ±100 for the full control effect; nearly all actives have a fitted effect of over 60% in size
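72 h, 37 °C compound treatment of KB-3-1 parental cells; CellTiter-Glo added, 10 min, luminescence read. Data corrected against DMSO-only plates and normalized before curve fitting.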
* marks the source's active call; other numbers are inactive results; i = inactive; ? = inconclusive; / = no result shown; ! = not confirmed by another sample; [ ] = dose if it differs, or a comment. Unless noted, calls follow the shape of the dose curve; as a rule, active = well fitted curve in the direction sought with a large enough effect; inconclusive = small, poorly fitted or top-dose-only effect, or another doubt; inactive = no such curve, though single readings can be large; an effect the other way counts as inactive or inconclusive.

SMILES	SW480 rereplic	MCF10A rerep	KCNH2 3.1 block	hERG WT inh	KB-V1 cytotox	KB-3-1 cytotox
CC(=O)OC1CC(OC2C(O)CC(OC3C(O)CC(OC4CCC5(C)C(CCC6C5CCC5(C)C(C7=CC(=O)OC7)C(O)CC65O)C4)OC3C)OC2C)OC(C)C1OC1OC(CO)C(O)C(O)C1O (stereo not given)	1.2µM*	?	-19	3	?	1.2µM*
CCn1c(O)c(/C=N/NC(=O)c2ccccc2)c(=O)n(CC)c1=S	18µM*	?	-10	-20	i	?
Fc1ccc(C(OCCN2CCCC2)c2ccc(F)cc2)cc1	0%	?	-77*	8	?	i
c1cc2c(cc1[C@H]1OCC3C1CO[C@@H]3c1ccc3c(c1)OCO3)OCO2 (stereo not given in full)	-14%	-2%	-70*	18	i	i
COc1ccc(NC(=O)c2ccc(NC(=O)c3nc4nccc(C)n4n3)cc2)cc1	5%	-2%	-3	-2	?	i
Nc1ccc(CCN2CCCC2)cc1	-4%	2%	-17	-9	i	i
N#Cc1ccc(/C=C/C(=O)O)cc1	-7%	14%	28	11	i	i
O=C(CS(=O)C(c1ccccc1)c1ccccc1)NO (stereo not given)	2%	0%	/	/	/	/
CCOC(=O)CN1C(=O)N[C@@H](c2cccc(C(F)(F)F)c2)C(C(C)=O)=C1C	-9%	?	/	/	i	i
CCc1ccc(N2NC(=O)/C(=C/C=C/c3ccco3)C2=O)cc1	17%	21µM*	-10	-2	i	i
O=C(CNC(=O)OCc1ccccc1)Nc1ccc(Br)cc1C(=O)c1ccccc1Cl	7%	27%	-15	4	8.2µM*	?
O=c1[nH]c2ccccc2n1C1CCN(C(c2ccccc2)c2nnnn2-c2ccc3c(c2)OCCO3)CC1 (stereo not given)	/	/	/	/	16µM*	?
CCOC(=O)c1sc(/N=C/c2c(O)n(-c3cccc(C)c3)c(=O)[nH]c2=O)c(C#N)c1C	2%	?	1	19	21µM*	i
Cc1ccc2c(c1)C1CN(C)CCC1N2C(=O)c1cccs1 (stereo not given)	-7%	-4%	15	-9	i	i
CCCCn1c(O)c(C=NCCCn2ccnc2)c(=O)[nH]c1=O	-4%	-5%	11	-3	i	i
CC(C)n1c(/C=C/[C@@H](O)C[C@@H](O)CC(=O)O)c(-c2ccc(F)cc2)c2ccccc21	3%	6%	0	-11	18µM*	15µM*
O=Cc1ccco1	-1%	-1%	/	/	/	/
CC12CCC3C(CC=C4CC(O)CCC43C)C1C/C(=C\c1cccc(F)c1)C2=O (stereo not given)	5%	5.8µM*	-28	-3	i	i
Nc1ccccc1C(=O)OCC(=O)N1CCc2ccccc21	1%	0%	2	-4	i	i
N[C@@H](Cc1ccc(N(CCCl)CCCl)cc1)C(=O)O	?	?	-3	-3	i	i
CC1(C)[C@@H](C=C(Cl)Cl)[C@@H]1C(=O)OCc1c(F)c(F)cc(F)c1F	0%	2%	/	/	/	/
O=[N+]([O-])c1c(Cl)cccc1-c1c[nH]cc1Cl	14%	?	/	/	/	/
CN(C)C(=S)SSC(=S)N(C)C	1.3µM*	21µM*!	12	13	i	i
CCC1(C)Cc2ccccc2-c2c1c(=O)n(Cc1ccccc1)c1nnnn21 (stereo not given)	-3%	?	-27	5	i	i
Cc1cccn2c(NCC3CCCO3)c(C(C)C)nc12 (stereo not given)	-1%	-1%	0	6	i	i
SMILES	SW480 rereplic	MCF10A rerep	KCNH2 3.1 block	hERG WT inh	KB-V1 cytotox	KB-3-1 cytotox
O=C1CC2OCC=C3CN4CC[C@]56c7ccccc7N1C5C2[C@H]3C[C@H]46 (stereo not given in full)	-3%	/	/	/	/	/
CN(C)CCNC(=O)C(=O)NCC1OCCCN1S(=O)(=O)c1cccs1 (stereo not given)	?	1%	-22	-1	i	?
COc1cc2c3c(c1OC)-c1cc(O)ccc1CC3NCC2 (stereo not given)	0%	1%	-7	1	i	i
CC1=NN(C)C(=O)C1Cc1c(F)cccc1Cl (stereo not given)	-54%	4%	0	-9	i	i
C#CC(C)(O)CC (stereo not given)	0%	11%	/	/	/	/
CCOc1ccccc1NC(=O)c1cccn(Cc2ccccc2C)c1=O	/	/	/	/	?	i
c1cc2c(cc1CCNC1C3CC4CC(C3)CC1C4)OCO2 (stereo not given)	-5%	9%	-2	6	21µM*	i
NCC(=O)c1ccc(Br)cc1	/	/	/	/	i	i
CC1C(OC(=O)CCC(=O)NC(C)(C)CO)O[C@H]2OC3(C)CC[C@H]4[C@H](C)CCC1C24OO3 (stereo not given in full)	?	30%	-2	10	13µM*	10µM*
Cc1cccc(-n2c(O)c(/C=C3/C(c4ccccc4)=Nc4ccccc43)c(=O)[nH]c2=O)c1	3.7µM*	3.7µM*	4	-3	?	5.2µM*
O=C(Nc1ccc2nc(-c3cccs3)c(-c3cccs3)nc2c1)NC1CC1	?	18µM*	-14	-10	?	i
O=C(Nc1ccc(Cl)cc1)Nc1ccc(Cl)c(Cl)c1	?	?	13	-9	21µM*!	?
Cc1nn(Cc2ccccc2)c(Cl)c1C(=O)OCC(=O)Nc1cccc2ccccc12	-1%	?	17	-2	16µM*	?
O=C1OC(=O)C2C1[C@@H]1CC[C@H]2O1 (stereo not given in full)	1%	?	2	-3	i	?
CCCNc1nc(-c2cc(C(=O)Nc3ccccc3)on2)cc(C(C)C)n1	-2%	14%	-21	-4	i	?
CCN(C(=O)COC(=O)c1cc(C)n(C2CC2)c1C)c1ccccc1	-2%	?	6	2	2.6µM*	i
O=c1[nH]c(CN2CC=C(c3ccccc3)CC2)nc2scc(-c3ccccc3)c12	-2%	18µM*	5	-3	?	?
O=C(Cc1ccccc1)OCCN1CCOCC1	-1%	4%	9	3	i	i
C=CCNC(=S)N1Cc2cc(Br)ccc2-n2nncc2C1	/	/	/	/	i	i
[S]=[Sb][S][Sb]=[S]	-2%	-1%	/	/	/	/
